# Source: PubChem (National Center for Advancing Translational Sciences (NCATS))
# Shown is part of a subset that was picked to be rich in hits.
# Shiga inhibitor = A qHTS for Small Molecule Inhibitors of Shiga Toxin. Vero cells, Shiga toxin protein synthesis inhibition reporter. inhibition, % at 38.7 µM. 290,000 compounds, 9.2% hits. AID 2315, 2010; in the data active = inhibition mostly above about 28%, no sharp cut-off; inactive = mostly below about 43%; also: 0% is about no effect
# LmPK inh = qHTS Assay for Inhibitors of Leishmania Mexicana Pyruvate Kinase (LmPK). Potency, µM (series often up to 57.5 µM), for inactives: at the highest dose activity change, negative = inhibition, hits mostly inhibitors. purified LmPK, Kinase-Glo ATP luminescence, 1 h. Q27686. 290,000 compounds, 0.37% hits; also: potency is read from the fitted curve at half-maximal effect; % is scaled to controls: 0 for no effect and ±100 for the full control effect
#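 Purified LmPK (0.1 nM) with 0.5 mM PEP and 0.1 mM ADP in imidazole buffer pH 7.2 with MgCl2/KCl, 1 h at room temperature. ATP formed was read by luciferase luminescence and normalized to no-enzyme and uninhibited controls.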
# TbPYK inhibitor = qHTS of Trypanosoma Brucei Inhibitors. pyruvate kinase (Trypanosoma brucei), Q57TT1. TbPYK enzyme, Kinase-Glo Plus ATP luminescence, 45 min. Potency, µM (series often up to 76.8 µM), for inactives: at the highest dose activity, negative = inhibition, hits mostly inhibitors. 410,000 compounds, 0.12% hits; also: potency is read from the fitted curve at half-maximal effect; % is scaled to controls: 0 for no effect and ±100 for the full control effect; nearly all actives have a fitted effect of over 50% in size
#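 Activity of T. brucei pyruvate kinase was followed by Kinase-Glo Plus luminescence after the enzyme reacted 45 min at room temperature with 130 uM ADP (final) and substrate. Test compounds were added before ADP at multiple concentrations.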
# Cycloheximide cs = Cycloheximide Counterscreen for Small Molecule Inhibitors of Shiga Toxin | cell reporter, cycloheximide protein synthesis inhibition counterscreen | max response, % | 300,000 compounds, 12% hits | AID 2314, 2010; in the data active = max response mostly above about 13%, no sharp cut-off; inactive = mostly below about 14%; also: read at 38.3 µM for the half of the compounds with a filed dose; 0% is about no effect
# Giardia FBPA inh = qHTS Assay for Inhibitors of Fructose-1,6-bisphosphate Aldolase from Giardia Lamblia; purified Giardia FBPA; Potency, µM (doses to about 59.6 µM), inactives show at the top dose activity, negative = inhibition, hits mostly inhibitors; 290,000 compounds, 0.71% hits; A8B2U2; also: potency is read from the fitted curve at half-maximal effect; % is scaled to controls: 0 for no effect and ±100 for the full control effect; nearly all actives have a fitted effect of over 55% in size
# Target sequence (A8B2U2 whole entry, looked up): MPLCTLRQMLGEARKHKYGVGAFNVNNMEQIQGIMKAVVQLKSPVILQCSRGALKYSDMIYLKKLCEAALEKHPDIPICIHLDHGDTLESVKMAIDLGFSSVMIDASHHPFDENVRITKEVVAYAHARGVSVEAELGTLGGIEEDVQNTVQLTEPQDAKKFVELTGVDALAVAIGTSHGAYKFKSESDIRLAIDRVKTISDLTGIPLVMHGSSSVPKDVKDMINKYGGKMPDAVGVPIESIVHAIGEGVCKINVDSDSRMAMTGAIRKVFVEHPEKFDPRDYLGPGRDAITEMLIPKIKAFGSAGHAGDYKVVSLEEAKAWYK
#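 Giardia FBPA (40 nM reagent) was preincubated 10 min at RT with compound (up to 57.5 uM final), then substrate plus GAPDH/TPI/NAD/arsenate coupling system with diaphorase/resazurin was added; resorufin fluorescence (525/598 nm) was read after 20 min.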
# Sm TGR block = qHTS Assay for the Inhibitors of Schistosoma Mansoni Peroxiredoxins; purified TGR, DTNB reduction, TNB absorbance 405 nm; 360,000 compounds, 3% hits; Potency, µM (titrated, usually from 114 µM), for the others: top-dose activity change, negative = inhibition, most hits filed as inhibitors; also: potency is read from the fitted curve at half-maximal effect; % is scaled to controls: 0 for no effect and ±100 for the full control effect; nearly all actives have a fitted effect of over 60% in size
#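 First, TGR (20 nM dispensed) and NADPH were mixed with compound. Second, a 15 min room-temperature incubation followed. Third, further NADPH and then DTNB were added to start the reaction. Finally, TNB absorbance was monitored kinetically.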
# Numbers without * were called inactive; ? = inconclusive; nt = not tested or not shown; ! = a repeat was not active; [ ] = remark or other dose. Unless noted, calls follow the shape of the dose curve; as a rule, active = well fitted curve in the direction sought with a large enough effect; inconclusive = small, poorly fitted or top-dose-only effect, or another doubt; inactive = no such curve, though single readings can be large; an effect the other way counts as inactive or inconclusive.
SMILES,Shiga inhibitor,LmPK inh,TbPYK inhibitor,Cycloheximide cs,Giardia FBPA inh,Sm TGR block
COc1ccc(CCNC(=O)CS(=O)(=O)c2cn(CC(=O)N3CCOCC3)c3ccccc23)cc1OC,-3,11%[11.5 µM],-20%,-4,?,25µM*
O=S(=O)(CCOc1ccccc1)c1nc2ccccc2[nH]1,23*,0%,6%,18*,25%,13µM*
Cc1ccc(NC(=O)N(Cc2c[nH]c3ccccc23)C2CCCCCC2)cc1C,nt,nt,2%,nt,nt,1%
COc1cccc(CSc2nc(-c3ccccc3OC)nc3c2Cc2c(CO)cnc(C)c2O3)c1,nt,nt,-10%,nt,nt,-1%
CC(C)C[C@H](NC(=O)[C@H](Cc1cnc[nH]1)NC(=O)[C@@H](N)Cc1cnc[nH]1)C(=O)NCC(=O)NCC(=O)N[C@@H](C)C(=O)N[C@@H](CCCCN)C(=O)N[C@@H](CCC(N)=O)C(=O)N[C@@H](C)C(=O)NCC(=O)N[C@@H](CC(=O)O)C(=O)N[C@H](C(=O)O)C(C)C,-17,nt,nt,-2,-19%,nt
CCC1Oc2ccc(C)cc2N(CC(=O)NCc2ccc(F)cc2)C1=O (configuration not stated),nt,nt,2%,nt,nt,-4%
Cn1ncc2c(NCc3ccccc3)ncnc21,8,10%,5%,13*!,2%,82%[11.4 µM]
Cc1nn(-c2ccccc2)c2c1C(c1ccccc1)C(C#N)=C(N)O2 (configuration not stated),-2,-2%,-1%,-1,-8%,-14%
COc1ccc2c(c1)CCc1c(C(=O)N(C)c3ccccc3)noc1-2,123*,15%,0%,49*,-7%,0%
COC(=O)N[C@@H](CCc1ccccc1)[C@]1(C(=O)OC)CCCC1=O,nt,nt,nt,nt,4%,nt
Cc1ccc2nc(NC(=O)/C=C/c3ccc4c(c3)OCO4)sc2c1,10,4%,-2%,3,-3%,-2%
CCCn1c(SCC(=O)Nc2ccc3c(c2)CCC3)n[nH]c1=O,3,-1%,-3%,8,-2%,6%
CCOC(=O)N1CCN(C(=O)c2cc(COc3cccc(C(F)(F)F)c3)on2)CC1,60*,5%,-6%,46*,2%,-9%
Cc1ccnc(NC(=O)c2ccc([N+](=O)[O-])o2)c1,133*,-26%,-6%,68*,-29%,?
COc1cccc(N2CCN(C(=O)c3cnc4c(-c5ccc(F)cc5)c(C)nn4c3C)CC2)c1,nt,nt,-7%,nt,nt,0%
COc1ccc(CNCc2c(C(=O)O)c(C)n(Cc3ccccc3C)c2C)c(OC)c1,nt,nt,-3%,nt,nt,-13%
COc1ccc(-n2nc3ccc(NS(C)(=O)=O)cc3n2)cc1Cl,35*,-5%,6%,9.6*,-12%,-6%
O=C(Nc1ccc(F)c(Cl)c1)c1ccc2c(c1)OCO2,105*,-17%,3%,51*,-3%,3%
O=C(/C=C/c1cccc(Br)c1)NCc1ccncc1,-11,-3%,3%,-2,6%,3%
COC(=O)c1ccc(/C=C2\Oc3ccccc3NC2=O)cc1,29,0%,0%,15*,10%,0%
Cc1csc2ncc(C(=O)Nc3ccc4c(c3)OCCO4)c(=O)n12,117*,15%,-2%,59*,21%,-5%
O=C(Nc1ccc(Cl)cc1)/C(=C/c1cccc(O)c1)c1nc2ccccc2s1,154*,1%,-7%,95*,-5%,2%
Fc1ccc(Nc2nc3nonc3nc2Nc2cccc(C(F)(F)F)c2)cc1,nt,nt,-5%,nt,nt,4%
CN(C)c1ccc(N=Cc2nc(-c3ccccc3)oc2OC(=O)c2ccccc2)cc1,34*,-1%,-1%,34*,-3%,-18%
Cc1nn(C)c(Cl)c1/C=N/OC(=O)c1ccc(F)cc1,2,-8%,-5%,9,-1%,0%
CN(C(=O)CSc1nc2ccc(NC(=O)COc3ccc(F)cc3)cc2s1)c1ccccc1,nt,nt,4%,nt,nt,-2%
Cc1ccc(NC(=O)/C=C/c2ccccc2Cl)cc1Cl,nt,nt,1%,nt,nt,-10%
CCOC(=O)C1CCN(C(=O)CSc2n[nH]c(-c3ccc(F)cc3)n2)CC1,nt,nt,-6%,nt,nt,1%
CCN(CC)C(=O)C1CCCN(C(=O)c2cc(COc3cccc(OC)c3)on2)C1 (configuration not stated),-13,-7%,-8%,-1,nt,3%
